# Assay outcomes deposited in PubChem by The Scripps Research Institute Molecular Screening Center.
# Compounds with a hit are over-represented: about 1.1% of the library has one in this group of screens.
# MOR-DOR ag-1 = agonists of human mu-delta opioid receptor heterodimerization; P35372+P41143; cells, OPRM1-OPRD1 heterodimerization, luminescence; activation, % at 9.3 µM; actives 0.3% (n = 340,000)
# Target sequence (P35372 whole entry, looked up): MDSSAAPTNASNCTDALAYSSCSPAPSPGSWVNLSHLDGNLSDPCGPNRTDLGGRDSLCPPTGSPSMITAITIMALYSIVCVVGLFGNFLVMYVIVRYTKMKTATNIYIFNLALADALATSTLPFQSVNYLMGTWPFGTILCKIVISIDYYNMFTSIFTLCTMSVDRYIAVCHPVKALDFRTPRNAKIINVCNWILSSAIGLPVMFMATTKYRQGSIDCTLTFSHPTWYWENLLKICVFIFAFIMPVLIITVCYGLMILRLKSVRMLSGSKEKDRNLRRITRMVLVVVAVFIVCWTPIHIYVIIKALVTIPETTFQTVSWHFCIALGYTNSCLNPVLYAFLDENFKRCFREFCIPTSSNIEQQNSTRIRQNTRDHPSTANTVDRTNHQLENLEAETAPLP
# Target sequence (P41143 whole entry, looked up): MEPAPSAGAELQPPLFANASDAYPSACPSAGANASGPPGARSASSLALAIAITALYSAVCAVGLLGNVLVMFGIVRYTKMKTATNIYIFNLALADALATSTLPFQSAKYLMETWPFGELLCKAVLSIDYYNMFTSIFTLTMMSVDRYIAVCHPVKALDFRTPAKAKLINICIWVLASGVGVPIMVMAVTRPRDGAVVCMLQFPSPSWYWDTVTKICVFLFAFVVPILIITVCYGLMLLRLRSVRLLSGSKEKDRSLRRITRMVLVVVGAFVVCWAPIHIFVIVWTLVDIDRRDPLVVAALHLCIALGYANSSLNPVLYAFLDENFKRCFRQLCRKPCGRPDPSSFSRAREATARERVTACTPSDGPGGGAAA
# HTR5A ag = counter-screen for OPRM1-OPRD1 agonists: human HTR5A agonism; actives 0.61% (n = 340,000); AID 504692; HTR5A agonist assay, luminescence, cell-based; P47898; activation, % at 9.3 µM; in the data active = activation mostly above about 9.5%, no sharp cut-off; inactive = mostly below about 7.6%
# HTR5A inv ag = HTR5A inverse agonism, opioid heterodimer counter-screen; HTR5A cell line, luminescence; actives 0.083% (n = 340,000); P47898; AID 504634; inhibition, % at 9.3 µM; in the data active = inhibition mostly above about 23%, no sharp cut-off; inactive = mostly below about 18%
# MOR-DOR inv ag-1 = inverse agonists of human mu-delta opioid receptor heterodimerization | P35372+P41143 | cell-based MOR-DOR heterodimer luminescence, inverse agonism | inhibition, % at 9.3 µM | actives 0.21% (n = 340,000) | AID 504357; in the data active = inhibition above about 22%, passing the limit was not always enough
# MOR-DOR inv ag-2 = counter-screen for HTR5A inverse agonists: OPRM1-OPRD1 heterodimerization inverse agonism; shares compounds with HTR5A inv ag; U2OS counter-screen cells, complementation luminescence; inhibition, % at 9.3 µM; 190 tested, under 10 active; AID 504912; call rule not given here
# HTR5A inv conf = confirmation of human HTR5A inverse agonists; shares compounds with HTR5A inv ag; 190 tested, under 10 active; inhibition, % at 9.3 µM; HTR5A-expressing cells, inverse agonism, luminescence; call rule not given here
# MOR-DOR ag-2 = promotes OPRM1-OPRD1 heterodimerization in HTR5A counter-screen; actives 13% (n = 800); shares compounds with HTR5A ag; U2OS counter-screen cells, complementation luminescence, 3 h; AID 504913; activation, % at 9.3 µM
# HTR5A ag conf = HTR5A (human) agonism, confirmation | actives 17% (n = 800) | activation, % at 9.3 µM | AID 504915 | shares compounds with HTR5A ag | HTR5A agonist cell assay, luminescence; in the data active = activation above about 17%
# Numbers stand for hits; – = inactive; · = not tested or not shown. Rule as the data show it, unless noted: active = activation above about 18%; inactive = the rest.
SMILES,MOR-DOR ag-1,HTR5A ag,HTR5A inv ag,MOR-DOR inv ag-1,MOR-DOR ag-2,HTR5A ag conf,others
O=c1[nH]c(O)c(N=Nc2cc([N+](=O)[O-])ccc2O)c(=O)[nH]1,–,–,27.8,–,·,·,MOR-DOR inv ag-2=–;HTR5A inv conf=–
CC[C@@H](CO)NC(=O)[C@@H]1C=C2c3cccc4c3c(cn4C)C[C@H]2N(C)C1,–,81.1,–,–,–,77.6,
CC(Cc1ccccc1)NC(=O)Cc1ccc(N(C)C)cc1 (stereo not drawn),–,–,–,–,·,·,
COC(=O)C1=C(c2ccc(F)cc2F)C[C@@H]2CC[C@H]1N2C(=O)NCc1ccc2c(c1)OCO2,–,21.2,–,–,–,–,
COCCn1c(O)c(/C=N/NC(=O)CSC(=S)N2CCCC2)c(=O)[nH]c1=S,–,–,30.1,–,·,·,MOR-DOR inv ag-2=–;HTR5A inv conf=–
C=CCn1c(O)c(/C(C)=N/N2CCCCC2)c(=O)[nH]c1=O,–,19.5,–,–,–,–,
CC1CCC(C(C)C)C(OC(=O)Cn2c(COc3ccccc3)[n+](C)c3ccccc32)C1 (stereo not drawn),–,14.9,–,–,–,–,
c1ccc2c(CCNC3CCCCC3)c[nH]c2c1,–,25.3,–,–,–,35.9,
COc1ccc(C(CN(C)C)C2(O)CCCCC2)cc1 (stereo not drawn),–,–,–,–,·,·,
COC1=CC2C3Cc4ccc(OC)c(O)c4C2(CCN3C)CC1=O (stereo not drawn),–,–,–,–,·,·,
Cc1[nH]c2ccc(O)cc2c1CCN,–,40.3,–,–,–,50.3,
CCN(CC)P(c1n(C)cc[n+]1C)N(CC)CC,–,–,–,–,·,·,
COc1ccc2[nH]cc(CCN)c2c1,–,59.9,–,–,–,–,
NC(Cc1ccccc1)c1nc(-c2ccccc2)no1 (stereo not drawn),–,–,–,–,·,·,
O=C1C(Cc2cnc[nH]2)NC(=S)N1c1ccccc1 (stereo not drawn),–,–,–,–,·,·,
O=C(c1ccccc1F)c1cn(CC(=O)N2CCCCC2)c2ccccc12,–,–,–,–,·,·,
N#Cc1c(Br)n(C2OC(CO)C(O)C2O)c2ncnc(N)c12 (stereo not drawn),–,80.8,–,–,32.3,24.1,
CCC(CO)NC(=O)C1C=C2c3cccc4[nH]cc(c34)CC2N(C)C1 (stereo not drawn),–,74.7,–,–,–,88.0,
CC[C@@H](CO)NC(=O)[C@@H]1C=C2c3cccc4[nH]cc(c34)C[C@H]2N(C)C1,–,91.1,–,–,–,84.3,
CC(C)C[C@H]1C(=O)N2CCC[C@H]2[C@]2(O)O[C@](NC(=O)[C@@H]3C=C4c5cccc6[nH]cc(c56)C[C@H]4N(C)C3)(C(C)C)C(=O)N12,–,–,–,–,·,·,
CC(C)OP(=O)(Oc1ccc(C(O)C(Cl)(Cl)Cl)cc1)OC(C)C (stereo not drawn),–,–,–,–,·,·,
CN(C)C(=O)O/N=C(\N)COc1ccc(C(C)(C)C)cc1,–,28.6,–,–,–,–,
CN1CCN(c2c(F)cc([N+](=O)[O-])c(N)c2Br)CC1,–,–,34.1,–,·,·,MOR-DOR inv ag-2=–;HTR5A inv conf=–
O=[N+]([O-])c1ccc(O)c([N+](=O)[O-])c1,–,–,–,–,·,·,
COc1ccccc1CCNC1CCCCCC1,–,–,–,–,·,·,
SMILES,MOR-DOR ag-1,HTR5A ag,HTR5A inv ag,MOR-DOR inv ag-1,MOR-DOR ag-2,HTR5A ag conf,others
Nc1ccc(C2(c3ccc(N)cc3)c3ccccc3-c3ccccc32)cc1,–,44.2,–,–,22.7,27.0,
CCN1CCN(S(=O)(=O)c2cnc(Cl)c(Br)c2)CC1,–,–,–,–,·,·,
C#CC1(O)C=CC2C3CCC4=CC(=O)CCC4C3CCC21CC (stereo not drawn),–,–,–,–,·,·,
CN1C[C@H](CO)C[C@@H]2c3cccc4[nH]cc(c34)C[C@H]21,–,16.3,–,–,–,23.3,
COP(=O)(Cc1ccc(C#N)o1)OC,–,15.4,–,–,–,–,
COC(=O)C1=C(c2ccc(F)cc2F)C[C@@H]2CC[C@H]1N2C(=O)NCc1ccco1,–,–,–,–,·,·,
COC(=O)C1=C(c2ccc(C(C)=O)cc2)C[C@@H]2CC[C@H]1N2C(=O)N1CCC(C)CC1,–,–,–,–,·,·,
